In PubChem BioAssay:
Activity calls are given as the source filed them.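 How the source made its calls: active means inhibition above the hit cutoff set in the earlier primary screen (cut at about 27% in these data); inactive means the rest.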

biological target: Protein phosphatase methylesterase 1 (Homo sapiens) (UniProt Q9Y570); assay: PME-1 inhibitor activity retest, confirmation, biochemical, fluorescence polarization, FP-Rh probe, triplicate (AID 2171); settings: recombinant PME-1, FP-Rh probe fluorescence polarization; at 5.9 µM; stronger effect = higher value;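 further: 0% = enzyme with DMSO and 100% = wells lacking PME-1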
Sequence (Q9Y570 whole entry, looked up): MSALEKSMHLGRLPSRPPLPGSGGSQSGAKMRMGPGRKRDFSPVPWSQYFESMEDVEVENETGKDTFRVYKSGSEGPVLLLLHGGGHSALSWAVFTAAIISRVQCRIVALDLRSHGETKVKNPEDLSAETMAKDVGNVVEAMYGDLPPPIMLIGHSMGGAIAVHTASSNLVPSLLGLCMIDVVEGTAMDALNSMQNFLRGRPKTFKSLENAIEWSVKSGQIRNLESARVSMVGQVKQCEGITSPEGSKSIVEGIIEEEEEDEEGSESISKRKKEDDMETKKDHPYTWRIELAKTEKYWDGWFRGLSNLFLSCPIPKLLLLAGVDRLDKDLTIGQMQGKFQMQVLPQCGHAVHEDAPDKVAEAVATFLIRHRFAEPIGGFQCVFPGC

SMILES | inhibition
CC(C)=NNc1nc2sc3c(c2c(=O)[nH]1)CC(C)(C)OC3 | 14.6% (inactive)
CCN(CC)C(=O)C1c2ccccc2Oc2ccccc21 | 7.22% (inactive)
Cc1ccc(C(=O)Nc2nnc(CC(=O)N/N=C/c3ccc(O)c(O)c3)s2)cc1 | -26.6% (inactive)
Nc1c(N=Nc2ccccc2F)c(=O)[nH]n1-c1ccccc1 | 30.1% (active)
COc1ccc(-c2cc(-c3ccc(Cl)cc3)n[nH]2)c(O)c1 | 16.9% (inactive)
O=C(CN1CCCc2ccccc21)N/N=C/c1c(O)ccc2ccccc12 | 5.54% (inactive)
O=C1/C(=C/Nc2ccc3c(c2)OCO3)CCc2ccccc21 | 19.5% (inactive)
Cc1ccc(S(=O)(=O)N2CCN(C(=O)Cn3cnc4c3c(=O)n(C)c(=O)n4C)CC2)cc1C | 20.7% (inactive)
COC(=O)c1ccc(NC(=O)Nc2ccc(OC)cc2)cc1 | 23.2% (inactive)
CCN(CC)C(=O)c1csc(Nc2cccc3ccccc23)n1 | 23.8% (inactive)
O=C(Nc1cccc(C(F)(F)F)c1)c1ccc2nc(-c3ccco3)c(-c3ccco3)nc2c1 | -3.36% (inactive)
O=C(CSc1c(F)c(F)cc(F)c1F)Nc1ccc(C2SCCS2)cc1 | 5.01% (inactive)
CC1=CN2C(=N)/C(=C/c3ccc([N+](=O)[O-])o3)C(=O)N=C2S1 | -6.58% (inactive)
CCn1c(CSc2nnc3ccccn23)nc2cc(C(=O)O)ccc21 | 59% (active)
COc1cc2c(C#N)c(N3CCc4ccccc4C3)nc(N)c2c(N)n1 | 32.4% (active)
C/C(=N/Nc1nc(-c2ccccc2F)nc2ccccc12)c1ccccc1O | 3.91% (inactive)
COc1ccc(-c2c/c(=N\c3nc(-c4ccccc4)c(C)s3)c3ccccc3o2)cc1O | 20.8% (inactive)
Cc1ccc(O)c(C(=O)c2cc(C#N)c(=O)n(-c3nccs3)c2)c1 | -1.15% (inactive)
Cc1cccc2c(N=O)c(O)[nH]c12 | 54.3% (active)
Cc1[nH]c2ccccc2c1CCNC(=O)c1ccc2c(c1[N+](=O)[O-])C(=O)c1ccccc1C2=O | 30.9% (active)

SMILES | inhibition
CCn1cc(C(=O)NCCCN2CC(C)CC(C)C2)c(=O)c2cc(S(=O)(=O)N(C)C3CCCCC3)ccc21 (centres undefined) | 35.6% (active)
Cc1ccc(NC(=O)CS(=O)CC(=O)Nc2ccccc2-c2ccc(C)o2)cc1 (centres undefined) | 2.84% (inactive)
CCCCN(CCCC)CCNC(=O)c1cn(CC)c2ccc(S(=O)(=O)N3CCc4ccccc4C3)cc2c1=O | 48.8% (active)
CCN(CC)c1ccc(/C=N/NC(=O)c2cccc(S(=O)(=O)Nc3ccccc3OC)c2)c(O)c1 | 25.8% (inactive)
CCCCn1c(NC(=O)c2ccccc2Cl)c(C#N)c2nc3ccccc3nc21 | 19.9% (inactive)
COc1cc(/C=N/NC(=O)c2cc3ccccc3[nH]2)ccc1O | 16.1% (inactive)
CCCCN(CC)CCCNC(=O)c1cn(CC)c2ccc(S(=O)(=O)N3CCc4ccccc4C3)cc2c1=O | 59.1% (active)
O=C(CNc1cccc2ccccc12)N/N=C/C(Br)=C/c1ccccc1 | -1.47% (inactive)
C=CCCC(=O)Nc1nc(C)c(-c2csc(Nc3ccc(Cl)cc3)n2)s1 | 48.2% (active)
O=C(COC(=O)c1cccc2c1C(=O)c1ccccc1C2=O)NC1CCCCC1 | 56.5% (active)
COc1ccc2c(Cl)c(C(=O)N/N=C/c3c(C)[nH]c4ccccc34)sc2c1 | 18.5% (inactive)
COc1cc2c(cc1OC)CN(C(=O)c1ccc3[nH]c(C)c(C)c3c1)CC2 | 38.8% (active)
COc1ccc(S(=O)(=O)N(C)C)cc1NC(=O)Cc1c[nH]c2ccccc12 | 85% (active)
CCNc1ccccc1CP(=O)(c1ccccc1)c1ccccc1O (centres undefined) | 8.88% (inactive)
Cc1ccc(C)c(NC(=O)COC(=O)c2cc3ccccc3oc2=O)c1 | 22.3% (inactive)
COc1ccc(N2CCN(C(=O)C3CCN(S(=O)(=O)c4ccc(F)cc4)CC3)CC2)cc1 | 59.1% (active)
CCCCN(CC)CCCNC(=O)c1cn(C)c2ccc(S(=O)(=O)N(C)C3CCCCC3)cc2c1=O | 14.5% (inactive)
COc1ccc2ccc3c(c2c1)N=C[C@]1(O3)N(C)c2ccccc2C1(C)C | 5.96% (inactive)
COc1cc(OC)cc(C(=O)Oc2ccc(/C=N/Nc3nc4ccccc4s3)cc2OC)c1 | 24.3% (inactive)
